About 3,000 (1%) of roughly 290,000 compounds were called active. For the sample, actives were picked, then their nearest neighbours and some compounds at random. Values without a mark were called inactive. No stated cut-off is given here; in the data, active means inhibition mostly above about 36% (no sharp cut-off); inactive means mostly below about 34%.
Experiment: NOD1 signaling inhibitors, primary screen, cell-based, luminescence, uHTS (AID 1578);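 further: HEK-293T reporter cells stimulated with the NOD1 agonist gamma-tri-DAP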
Conditions: NOD1-driven NF-kB luciferase reporter cells, at 4 µM, active compounds read high

Structure (SMILES)	inhibition
CC(C)[C@@H]1COC(c2cccc(C3=N[C@H](C(C)C)CO3)n2)=N1	11.3%
CCOc1ccccc1N(CC(=O)NCc1ccco1)C(=O)CCC(=O)Nc1nccs1	-30.2%
Cc1ccc(S(=O)(=O)N2CCCC2)cc1C(=O)NCc1ccccn1	-26.2%
C=CCNc1nc(Nc2ccc(OC)cc2)nc(OCC)n1	-7.5%
O/N=C/c1cccc[n+]1CCCCCC[n+]1ccccc1/C=N/O	27.1%
O=S(=O)(c1cccs1)N1CN(Cc2ccc(F)cc2)c2nc3ccccc3nc21	6.3%
COC(=O)C1CC23C=CCN4CCC5(c6ccccc6NC15C2C)C43 (stereo unspecified)	46.8% (active)
O=C(O)CCN1C(=O)c2ccc(Oc3ccc([N+](=O)[O-])cc3)cc2C1=O	-1.1%
Cc1cccc(C(P(=O)(c2ccccc2)c2ccccc2)P(=O)(c2ccccc2)c2ccccc2)n1	-2.9%
Cc1nn(-c2ccccc2Cl)c(Cl)c1/C=N/Nc1nc2ccccc2s1	87.9% (active)
CCOc1cc(C(=O)NN2CCOCC2)cc(OCC)c1OCC	-21.5%
O=C(O)c1cccc(NC(=S)N/N=C/c2ccccn2)c1	68.3% (active)
Cn1ccs/c1=N\C(=O)Nc1cccc(Cl)c1	110% (active)
O=C(O)Cc1ccc(NC(=S)NCc2ccco2)cc1	-27.1%
CCOc1ccc(NC(=O)Nc2cccn(Cc3ccccc3)c2=O)cc1	44.3% (active)
CC(C)(C)C(=O)NC1(C(F)(F)F)NC(=O)N(c2ccccc2F)C1=O (stereo unspecified)	2.6%
CCc1ccc(C2CC(=O)Nc3c2c(=O)nc2c(C)cccn32)cc1 (stereo unspecified)	-32.6%
N#C/C(=C(/O)c1cc2ccccc2o1)c1nc2ccccc2s1	65.8% (active)
CN1C(=O)c2cccc(NC(=O)C3CCCCC3)c2C1=O	-4%
CCN=C1NN=C(c2cc(C)n(CCc3ccccc3)c2C)CS1	-15%
Cc1nccn1CC(=O)N/N=C/c1cc(Br)cs1	-0.6%
CCN(CC(=O)Nc1ccccc1Br)C1CCCCC1	-38.4%
COc1cc(OC)c(C(=O)/C=C/c2ccccc2)c(O)c1O	21.4%
Cc1ccsc1/C=C/c1ccc2ccccc2n1	27.3%

Structure (SMILES)	inhibition
CCOC(=O)c1cnc2c(C)c(Cl)ccc2c1N1CCOCC1	14.6%
CSC1=N/C(=C\c2ccccc2Cl)C(=O)N1N(C)C	0.8%
C/C(=N\NC(=O)COc1ccc(C(C)(C)C)cc1)c1ccc(-n2ccnc2)cc1	-48%
CCC1CCCCN1S(=O)(=O)c1ccc(NC(=O)c2cccs2)cc1 (stereo unspecified)	-29.4%
O=C(NCCNC(=O)c1ccccc1F)c1ccccn1	-8.2%
Cc1cnc(C(=O)Nc2ccc(N3CCOCC3)cc2)cn1	-18.5%
COc1ccc2cc(C(N)=O)c(=Nc3ccccc3)oc2c1	34.9%
CCC(=O)NC(=S)Nc1ccccc1C(=O)NC1CCCCC1	-10.9%
O=C(/C=C/c1ccccc1)Nc1ncn[nH]1	59.8% (active)
C#CCSc1nnc(-c2c[nH]c3ccccc23)n1C	-40.9%
CC(C)NC(=O)CSc1nc(N)c(-c2ccccc2)c(=O)[nH]1	7.6%
Cc1ccc(OCCCCNC2CCCC(C)C2C)c(C)c1 (stereo unspecified)	-22.2%
c1ccc(-c2noc(-c3ccc4ccccc4c3)n2)nc1	77.3%
COC(=O)c1nc(NC(=O)c2cc(OC)c(OC)c(OC)c2)n[nH]1	15.5%
CN1CCN(CC(O)COCCOc2ccc(Br)cc2)CC1 (stereo unspecified)	-26%
O=C1/C(=C\c2ccc3c(c2)OCO3)CCC/C1=C/c1ccc2c(c1)OCO2	-48%
O=C(Nc1ccc(Oc2cccnc2)cc1)C1CCN(Cc2ccc(F)cc2)CC1	-7.5%
O=C(CCn1nnc2ccccc21)N1CCN(c2ccccc2)CC1	7.2%
CCC1(C)Cc2ccccc2-c2nc3n(c(=O)c21)CCS3 (stereo unspecified)	5.3%
Cc1cc(Cl)ccc1NC(=O)CCCN1C(=O)CCC1=O	1.3%
CCC(C)c1ccc(OCC(=O)NNC(=O)C2CCCCC2)cc1 (stereo unspecified)	-4.3%
O=C(OCCN1CCCCC1)c1ccc(Cl)cc1	-7.2%
Cc1cc(N2CCN(C)CC2)nc2ccc(NC(=O)CCC(=O)NCCC(C)C)cc12	-10.6%
CCCCn1c(-c2csc3ccccc23)n[nH]c1=S	5.2%

Structure (SMILES)	inhibition
CN(CCOC(=O)c1ccco1)Cc1ccccc1	3.9%
CCCCC(CC)C(=O)Nc1cc(=O)[nH]c2nc3ccccc3n12 (stereo unspecified)	-1.4%
C/C(=N\Nc1ncc(Cl)cc1Cl)c1ccccn1	103% (active)
O=[N+]([O-])c1cc(S(=O)(=O)NCCN2CCOCC2)ccc1Sc1nnnn1-c1ccccc1	46.1%
COc1ccc2[nH]c(C)cc(=O)c2c1	-7.4%
O=C(CN1C(=O)c2ccccc2C1=O)Nc1cc([N+](=O)[O-])ccc1O	-38.7%
O=C(CSc1nnc(-c2ccco2)o1)NC(=O)Cc1ccccc1	-4.5%
CCOC(=O)N1CCN(C(=O)CSCC(=O)Nc2nc(-c3ccc(C)cc3)cs2)CC1	13.3%
C/C=C(/C)C(=O)OC(C)(C)[C@@H]1Cc2c(ccc3ccc(=O)oc23)O1	-44.4%
Cc1cnc(C)c(N2CCN(Cc3nc(-c4cccc(F)c4F)oc3C)CC2)n1	-26.1%
Cn1c(=O)c2c(nc(SCC(=O)NCC3CCCO3)n2Cc2ccc(F)cc2)n(C)c1=O (stereo unspecified)	-8.2%
CCCC(=O)Nc1ccccc1NC(=O)c1ccc(OCC)cc1	2.3%
Cc1cccc(C)c1NC(=O)COn1nnc2ccc(C(F)(F)F)cc21	-17.2%
CN(c1ccccc1)c1ccc(/C=C/[N+](=O)[O-])cc1	105% (active)
O=S(=O)(NC1CCCCC1)c1ccc(Br)s1	-13.1%
CN(C)C(=O)Nc1ccccc1CC[N+](=O)[O-]	-28.5%
CS(=O)(=O)N1CCN(c2ccccc2NC(=O)c2cc(Br)ccc2Cl)CC1	-10.8%
COc1cc(/C=C2/C(=O)NN(c3ccc(F)cc3)C2=O)cc(Cl)c1O	12.2%
Cc1ccc(NC(=S)NC(NC(=O)N(C)C)C(Cl)(Cl)Cl)cc1 (stereo unspecified)	-18.2%
Cc1nn(Cc2cccc(C(=O)Nn3cc([N+](=O)[O-])cn3)c2)c(C)c1[N+](=O)[O-]	0.9%
CC(=O)Nc1ccc(NC(=O)C(C)Sc2nnc(-c3cccs3)o2)cc1 (stereo unspecified)	-14.2%
CC1/C(=N/O)CC(c2ccco2)NC1c1ccco1 (stereo unspecified)	-0.7%
Cc1nnc(NC(=O)CN2CCN(Cc3ccccc3Cl)CC2)s1	-8.9%
N#C/C(=C\c1cccc([N+](=O)[O-])c1)c1nnc2n1CCCCC2	9%

Structure (SMILES)	inhibition
CN(C)S(=O)(=O)c1cccc(NC(=S)N/N=C/c2ccc(O)c(O)c2O)c1	56.3% (active)
CCOc1cc(C2/C(=C(/O)c3ccc(OC)cc3)C(=O)C(=O)N2CC2CCCO2)ccc1O (stereo unspecified)	-1.7%
COc1ccc(C(=O)N2CCN(c3nc4ccccc4o3)CC2)cc1OC	19.2%
O=C1Cc2cc(S(=O)(=O)N3CCCCC3)ccc2N1	-22.1%
Cc1ccccc1S(=O)(=O)Cc1ccc(C(=O)NCc2ccco2)o1	-5.4%
O=c1cc(COc2ccc(Cl)c(Cl)c2)nc2sccn12	-5.4%
OCC[C@@H]1C[C@H](O)[C@@H](O)[C@]2(Cc3ccccc3CO2)O1	15%
CC(=O)Nc1ccc(S(=O)(=O)N/N=C/c2cccnc2)cc1	-27.3%
CC(=O)N1CCOc2cc(S(=O)(=O)NC(C)c3ccccc3)c(Cl)cc21 (stereo unspecified)	59.9% (active)
CC(NC(=O)CCl)c1ccc(Cl)c(Cl)c1 (stereo unspecified)	93.1% (active)
C=C(C(=O)c1ccccc1)C(C)C(=C)C(=O)c1ccccc1	99% (active)
C=CCOc1ccc2ccccc2c1/C=N/O	-6.7%
CNC(=S)Nc1cccc(S(=O)(=O)NC2=NCCC2)c1	-13.1%
CCN1C(=O)c2cccc3c(S(=O)(=O)NCc4ccco4)ccc1c23	-23%
COC(=O)C(CC(=O)O)NCc1ccco1 (stereo unspecified)	-10.9%
COc1cccc(C2Nc3ccccc3NC3=C2C(=O)CC(C)(C)C3)c1OC (stereo unspecified)	-8.8%
COCCC(=O)N1CCC(Oc2ccc(C(=O)N3C[C@H]4CC[C@H]3C4)cc2)CC1	-33%
Cc1ccsc1C=Nc1ccc(O)cc1	27.4%
Cc1ccc(C(=O)N(CC#N)CC#N)cc1C	-16.5%
COCCNC(=O)Cn1c(=O)n(C)c2ccccc21	-14%
O=[N+]([O-])c1cc(CN2CCOCC2)c2cccnc2c1O	51.3% (active)
CCC(C)NC(=O)c1cc(Cl)c(NC(=O)C2=C(C)OCCS2)cc1OC (stereo unspecified)	-9.8%
COc1ccc(/C=N/NC(=O)c2c(-c3ccccc3)noc2C)cc1[N+](=O)[O-]	-15.9%
CCOC(=O)CCCCCN1C(=O)c2cccc3cccc(c23)C1=O	-23.8%

Reference: PubChem BioAssay AID1578 (Sanford-Burnham Center for Chemical Genomics, 2009)
